Here are results for 76 compounds from PubChem BioAssay (Tox21).

This experiment has as its target Beta-2 adrenergic receptor (Homo sapiens) (UniProt P07550). The experiment in a line: Adrenergic beta2 receptor (ADRB2) small molecule agonists, cell-based qHTS assay (AID 1963593).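 Also: CHO cells stably overexpressing human ADRB2.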 The following applies: CHO-ADRB2 cells, cAMP HTRF, 30 min; series mostly up to 92.4 µM. Put shortly:
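CHO cells stably over-expressing ADRB2 were plated overnight at 37C, then dosed with compounds plus a stimulation mix containing 100uM IBMX and 25uM Ro-20-1724 for 0.5hr at room temperature. cAMP was measured by HTRF competition, 1hr.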
A general note: In qHTS, concentration-response curves come from the screen itself.

Each structure is given as a SMILES string. Records with an inconclusive call do not appear. Where a call stands in place of a potency, no number is given. Calls of active or inactive are those of the source. Calls follow the shape of the full dose curve.

Chain of Beta-2 adrenergic receptor (Homo sapiens) (P07550 whole entry, looked up): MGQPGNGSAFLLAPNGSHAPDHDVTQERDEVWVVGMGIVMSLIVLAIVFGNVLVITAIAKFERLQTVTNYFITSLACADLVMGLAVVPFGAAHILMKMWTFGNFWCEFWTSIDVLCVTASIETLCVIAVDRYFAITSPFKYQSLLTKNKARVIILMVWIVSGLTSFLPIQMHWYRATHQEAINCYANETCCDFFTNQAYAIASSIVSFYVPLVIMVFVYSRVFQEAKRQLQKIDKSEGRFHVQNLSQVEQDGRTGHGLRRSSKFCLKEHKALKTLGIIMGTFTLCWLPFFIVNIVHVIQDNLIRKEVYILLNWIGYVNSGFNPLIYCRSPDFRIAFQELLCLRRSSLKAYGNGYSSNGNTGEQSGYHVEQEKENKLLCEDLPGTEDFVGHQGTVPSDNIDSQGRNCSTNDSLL

With `CC(=O)CCC=C(C)C`, the Potency entry is “inactive”. For `CCCCCCOCCO` the value was “inactive”; for `CC1(C)S[C@@H]2[C@H](NC(=O)COc3ccccc3)C(=O)N2[C@H]1C(=O)O`, “inactive”; for `c1ccc2cc3ccccc3cc2c1`, “inactive”.

Take `C=C(C)C(N)=O`: the Potency result was “inactive”. Take `OCCOCCOCCOCCO`: the Potency entry is “inactive”. For the compound `Cc1ncc(CO)c(CO)c1O`, the Potency result is “inactive”. As for `Cc1cc(C2(c3cc(C)c(O)cc3C)OS(=O)(=O)c3ccccc32)c(C)cc1O`, the Potency entry is “inactive”. Consider `CCNc1cccc(C)c1`, for which the Potency result was “inactive”.

Turning to `CCOCC(=O)O`, the Potency entry is “inactive”. For the compound `Brc1cc(Oc2cc(Br)c(Br)c(Br)c2Br)c(Br)c(Br)c1Br`, the Potency result was “inactive”. Take `c1ccc(Oc2ccccc2)cc1`: the Potency entry is “inactive”.

Take `CC(=O)OCCC(C)C`: the Potency entry is “inactive”. As for `C=C(C)C(=O)O[C@H]1C[C@@H]2CC[C@@]1(C)C2(C)C`, the Potency result was “inactive”.

`C[Si]1(C)O[Si](C)(C)O[Si](C)(C)O[Si](C)(C)O1`: the Potency result was “inactive”.

Turning to `NCCN`, the Potency entry is “inactive”.

For the compound `NC(N)=S`, the Potency result is “inactive”.

As to `O=S1(=O)CC=CC1`, the Potency result was “inactive”. For `CCC(Cc1c(I)cc(I)c(N)c1I)C(=O)O` (stereo unspecified), the Potency result was “inactive”. Consider `c1ccc2c(c1)ccc1cc3c(ccc4ccccc43)cc12`, for which the Potency entry was “inactive”. For `Cc1c(C(N)=O)cc([N+](=O)[O-])cc1[N+](=O)[O-]` the value was “inactive”; for `[Na+]`, “inactive”. The value for `O=C(CC(C(=O)OC1CCCCC1)S(=O)(=O)O)OC1CCCCC1` (stereo unspecified) was “inactive”. Turning to `C=C(C)C1CC=C(C)C(OC(C)=O)C1` (stereo unspecified), the Potency entry was “inactive”.

As to `C=CC[N+](C)(C)CC=C`, the Potency entry is “inactive”. Turning to `COc1ccccc1[N+](=O)[O-]`, the Potency result was “inactive”. In the case of `C[Si](C)(C)O[Si](C)(C)C`, the Potency result is “inactive”.

Regarding `NS(=O)(=O)O`, the Potency result was “inactive”. Regarding `Cc1ccc([N+](=O)[O-])c(C)c1`, the Potency result was “inactive”.

Take `NC(=O)/N=N/C(N)=O`: the Potency entry was “inactive”.

As for `CCCCCC1C(=O)CCC1CC(=O)OC` (stereo unspecified), the Potency entry was “inactive”. `CCCCOCCOC(=O)c1ccccc1C(=O)OCCOCCCC`: the Potency result was “inactive”. For the compound `CC(=O)OC(C)(C)C1CC=C(C)CC1` (stereo unspecified), the Potency entry is “inactive”. With `O=C1CCCCCCCCCCCN1`, the Potency result was “inactive”. For `CCOc1ccc(NC(=O)CC(C)O)cc1` (stereo unspecified) the value was “inactive”. In the case of `CN(C)CCOCCN(C)C`, the Potency entry was “inactive”. Turning to `CC(=O)OC(C)C`, the Potency result is “inactive”. `CCOC(=O)NNc1nncc2ccccc12`: the Potency entry is “inactive”.

As for `COC(=O)/C=C\C(=O)OC`, the Potency entry is “inactive”.

With `CC1=CC(C)(C)Nc2ccccc21`, the Potency result was “inactive”. For `Clc1cc(Cl)c(Cl)cc1Cl` the value was “inactive”; for `ClC1=C(Cl)C(Cl)(Cl)C(Cl)=C1Cl`, “inactive”; for `CC1=CC(=O)CC(C)(C)C1`, “inactive”. For `COCC(C)N` (stereo unspecified), the Potency entry was “inactive”.

With `COc1ccc(Nc2ccccc2)c(C)c1`, the Potency result is “inactive”.

Turning to `CC(O)COc1ccccc1` (stereo unspecified), the Potency entry was “inactive”.

In the case of `CCC(=O)/C=C/C1C(C)=CCCC1(C)C` (stereo unspecified), the Potency entry is “inactive”.

Consider `Cc1cc(C)c(O)c(C)c1`, for which the Potency entry is “inactive”.

Consider `C=CCOC(=O)c1ccccc1C(=O)OCC=C`, for which the Potency result is “inactive”. As to `NCCN1CCNCC1`, the Potency result was “inactive”. Regarding `CCCCC(CC)COC(=O)/C=C/c1ccc(OC)cc1` (stereo unspecified), the Potency result was “inactive”.

In the case of `O=CCc1ccccc1`, the Potency result is “inactive”. The value for `Fc1ccc(Br)cc1` was “inactive”; that for `CCN1CCCC1=O` was “inactive”; that for `CC(=O)[C@H]1CC[C@H]2[C@@H]3CC=C4C[C@@H](O)CC[C@]4(C)[C@H]3CC[C@]12C` was “inactive”. As to `CC/C(C)=N/O`, the Potency entry is “inactive”. As for `O=S(=O)(O)c1ccc2cc(O)ccc2c1`, the Potency result was “inactive”. Regarding `C=CC(=O)NC(C)(C)CS(=O)(=O)O`, the Potency result was “inactive”. Take `C=CC(C)(C)C`: the Potency entry is “inactive”. Regarding `CCC(=O)O`, the Potency result was “inactive”. With `O=C(O)CCCC(=O)O`, the Potency result was “inactive”. For the compound `Cc1ccc([N+](=O)[O-])cc1N`, the Potency entry was “inactive”. For `CCOC(=O)C(C#N)=C(c1ccccc1)c1ccccc1`, the Potency result was “inactive”. On to `COCC(=O)O`, for which the Potency result was “inactive”. As for `CC1(C)NC(=O)NC1=O`, the Potency result was “inactive”. As to `C1CNCCN1`, the Potency entry is “inactive”. As for `Cc1ccc(S(=O)(=O)O)cc1C`, the Potency entry was “inactive”. For `CCCCCCCC(=O)OCC(O)CO` (stereo unspecified), the Potency result is “inactive”. The value for `O=Cc1ccccc1O` was “inactive”; that for `Nc1nc2ncc(CNc3ccc(C(=O)N[C@@H](CCC(=O)O)C(=O)O)cc3)nc2c(=O)[nH]1` was “inactive”; that for `COC(=O)c1ccccc1` was “inactive”. Regarding `O=[N+]([O-])c1cc(C(F)(F)F)ccc1Cl`, the Potency result was “inactive”.

Consider `O=C1C(c2[nH]c3ccccc3c2O)=Nc2ccccc21`, for which the Potency entry is “inactive”. For the compound `CCCCC1(COC(=O)CCC(=O)O)C(=O)N(c2ccccc2)N(c2ccccc2)C1=O`, the Potency result is “inactive”. As for `CCc1ccccc1CC`, the Potency entry was “inactive”.

As for `c1ccc2[nH]cnc2c1`, the Potency entry was “inactive”.
